# Inconclusive results are not listed. A structure can be active in one record and inactive in another. Active and inactive are the calls of the source. How the source made its calls, unless noted: active means hit-call score of the fitted dose curve at least 0.9, where 1 is the maximum; inactive means score below 0.9.
# Tests used:
# [1] = molecular target: human Peroxisome Proliferator-activated Receptor delta (PPARd), PPARD (gene 5467) (UniProt Q03181); test: ATG_PPARd_TRANS: Attagene TRANS-FACTORIAL HepG2 Assay for human Peroxisome Proliferator-activated Receptor delta (PPARd) (AID 2283002; active means hit-call score of the fitted dose curve at least 0.9, where 1 is the maximum)
# Procedure, shortened: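 Read-out is induced reporter mRNA, quantified by RT-PCR with fluorescent labelling and capillary electrophoresis after 24 h dosing. Cells are HepG2 transiently carrying multiple GAL4-UAS reporter units driven by exogenous NR-GAL4 chimeras; DMSO serves as baseline.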
# [2] = read-out: Intercellular Adhesion Molecule 1 (ICAM1), ICAM1 (gene 3383); test: BSK_3C_ICAM1: BioMAP Diversity Plus: 3C Assay for Intercellular Adhesion Molecule 1 (ICAM1) Biomarker Activity (AID 2283003); conditions: primary human endothelial cells (HUVEC); actives raise or lower the signal
# Procedure, shortened: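 Primary human umbilical vein endothelial cells in the BioMAP 3C system were exposed to chemicals for 24 h, then ICAM-1 was quantified by ELISA. Activity was fitted bidirectionally against the DMSO negative control baseline.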
# [3] = molecular target: Nuclear receptor subfamily 1 group I member 2 (Homo sapiens) (UniProt O75469); test: ATG_PXR_TRANS: Attagene TRANS-FACTORIAL HepG2 Assay for human Pregnane X Receptor (PXR) (AID 2283008; active means hit-call score of the fitted dose curve at least 0.9, where 1 is the maximum)
# Procedure, shortened: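 Measures mRNA induction of a GAL4-UAS-driven reporter in human HepG2 cells transiently expressing PXR fused to Gal4, following 24 h treatment. DMSO served as negative control and baseline.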
# [4] = molecular target: Retinoic acid receptor RXR-alpha (Homo sapiens) (UniProt P19793); test: ATG_RXRa_TRANS: Attagene TRANS-FACTORIAL HepG2 Assay for human Retinoid X Receptor alpha (RXRa) (AID 2283012; active means hit-call score of the fitted dose curve at least 0.9, where 1 is the maximum)
# Procedure, shortened: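 HepG2 cells transiently transfected with multiplexed GAL4-UAS reporter units and chimeric NR-GAL4 fusions, dosed 24 h. Reporter mRNA measured by RT-PCR, FAM labelling, HpaI digestion and capillary electrophoresis; gain-of-signal fitted relative to DMSO baseline.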
# [5] = read-out: E-selectin (Homo sapiens) (UniProt P16581); test: BSK_3C_Eselectin: BioMAP Diversity Plus: 3C Assay for Eselectin Biomarker Activity (AID 2283015); conditions: primary human endothelial cells (HUVEC); actives raise or lower the signal;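 on outcome: cell surface E-selectin protein quantified by ELISA 24 h after dosing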
# Procedure, shortened: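 Human vascular endothelium from umbilical vein is exposed to test chemicals for 24 h. E-selectin levels are read by ELISA and compared with DMSO controls.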
# [6] = read-out: Interleukin-1 alpha (IL1a), IL1A (gene 3552); test: BSK_BE3C_IL1a: BioMAP Diversity Plus: BE3C Assay for Interleukin-1 alpha (IL1a) Biomarker Activity (AID 2283016); conditions: primary human bronchial epithelial cells; actives raise or lower the signal
# Procedure, shortened: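 Human primary bronchial epithelial cells (BE3C system) were dosed with compound and IL-1a measured by ELISA 24 h later. Activity was fitted bidirectionally against DMSO baseline; cytotoxicity was tracked in parallel cultures by SRB total-protein staining.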
# [7] = read-out: Monocyte Chemoattractant Protein-1 (MCP1), CCL2 (gene 6347); test: BSK_3C_MCP1: BioMAP Diversity Plus: 3C Assay for Monocyte Chemoattractant Protein-1 (MCP1) Biomarker Activity (AID 2283017); conditions: primary human endothelial cells (HUVEC); actives raise or lower the signal
# Procedure, shortened: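 Endothelial cells from human umbilical vein are dosed with chemical, cultured 24 h, then assayed for MCP-1 by ELISA; both increases and decreases are modelled against DMSO controls.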
# [8] = read-out: Monocyte Chemoattractant Protein-1 (MCP1), CCL2 (gene 6347); test: BSK_4H_MCP1: BioMAP Diversity Plus: 4H Assay for Monocyte Chemoattractant Protein-1 (MCP1) Biomarker Activity (AID 2283018); conditions: primary human endothelial cells (HUVEC); actives raise or lower the signal
# Procedure, shortened: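 Human umbilical vein endothelial cells (4H system) dosed with chemical; MCP-1 measured by ELISA 24 h after dosing. Bidirectional curve fitting against DMSO negative control as baseline; parallel SRB total-protein staining tracks overt cytotoxicity.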
# [9] = read-out: Human Leukocyte Antigen - DR isotype (HLADR), HLA-DRA (gene 3122); test: BSK_3C_HLADR: BioMAP Diversity Plus: 3C Assay for Human Leukocyte Antigen - DR isotype (HLADR) Biomarker Activity (AID 2283019); conditions: primary human endothelial cells (HUVEC); actives raise or lower the signal;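 on outcome: ELISA of cell-surface HLA-DR on HUVEC 24 h after dosing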
# Procedure, shortened: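 Endothelial cells from human umbilical vein are treated with test chemical; after 24 h, HLA-DR levels are measured by ELISA. Data are fitted in both directions using DMSO as the baseline.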
# [10] = read-out: Interleukin-8 (IL8), CXCL8 (gene 3576); test: BSK_3C_IL8: BioMAP Diversity Plus: 3C Assay for Interleukin-8 (IL8) Biomarker Activity (AID 2283020); conditions: primary human endothelial cells (HUVEC); actives raise or lower the signal
# Procedure, shortened: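 Primary human umbilical vein endothelial cells (3C system) were exposed to test chemical for 24 h, then IL-8 was quantified by ELISA. Responses were fitted bidirectionally against DMSO vehicle as baseline.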
# [11] = read-out: Monokine induced gamma interferon (MIG), CXCL9 (gene 4283); test: BSK_3C_MIG: BioMAP Diversity Plus: 3C Assay for Monokine induced gamma interferon (MIG) Biomarker Activity (AID 2283021); conditions: primary human endothelial cells (HUVEC); actives raise or lower the signal;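 on AC50: MIG protein level measured by immunoassay in the treated endothelial cultures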
# Procedure, shortened: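 Primary human umbilical vein endothelial cells in the 3C system were exposed to chemical for 24 h, after which MIG was quantified by ELISA. Activity was fitted bidirectionally against DMSO as negative control and baseline.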
# [12] = molecular target: human Vitamin D Receptor (VDR), VDR (gene 7421) (UniProt P11473); test: ATG_VDR_TRANS: Attagene TRANS-FACTORIAL HepG2 Assay for human Vitamin D Receptor (VDR) (AID 2283022; active means hit-call score of the fitted dose curve at least 0.9, where 1 is the maximum)
# Procedure, shortened: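 Fluorescence of labelled reporter cDNA fragments, resolved by capillary electrophoresis, gives mRNA induction after 24 h treatment of HepG2 cells carrying transfected Gal4-fusion reporter units. Activity is fitted in the positive direction with DMSO as baseline.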
# [13] = BSK_3C_Proliferation: Cell Proliferation Assessment in the BioMAP Diversity Plus: 3C Assay (AID 2283006); conditions: primary human endothelial cells (HUVEC)
# Procedure, shortened: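 Human umbilical vein endothelial cells were grown sub-confluent and exposed to chemical for 48 h, then fixed with 10% TCA and stained with 0.1% sulforhodamine B; absorbance at 560 nm gave relative cell number, fitted bidirectionally against DMSO baseline.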
# [14] = molecular target: Peroxisome proliferator-activated receptor gamma (Homo sapiens) (UniProt P37231); test: ATG_PPARg_TRANS: Attagene TRANS-FACTORIAL HepG2 Assay for human Peroxisome Proliferator-activated Receptor-gamma (PPARg) (AID 2283007; active means hit-call score of the fitted dose curve at least 0.9, where 1 is the maximum)
# Procedure, shortened: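 Read-out: reporter mRNA induction, detected by fluorescence after RT-PCR and capillary electrophoresis. Transiently transfected human HepG2 liver cells carrying a chimeric NR-Gal4 construct were dosed for 24 h; activity was fitted upward relative to DMSO.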
# [15] = molecular target: human RAR-related Orphan Receptor gamma (RORg), RORC (gene 6097) (UniProt P51449); test: ATG_RORg_TRANS: Attagene TRANS-FACTORIAL HepG2 Assay for human RAR-related Orphan Receptor gamma (RORg) (AID 2283011; active means hit-call score of the fitted dose curve at least 0.9, where 1 is the maximum)
# Procedure, shortened: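 Activity is scored as increase in GAL4-UAS reporter mRNA over DMSO, detected by fluorescent RT-PCR and capillary electrophoresis in HepG2 cells transiently expressing a RORg-Gal4 chimera, 24 h after dosing.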
# [16] = molecular target: human Retinoid X Receptor beta (RXRb), RXRB (gene 6257) (UniProt P28702); test: ATG_RXRb_TRANS: Attagene TRANS-FACTORIAL HepG2 Assay for human Retinoid X Receptor beta (RXRb) (AID 2283013; active means hit-call score of the fitted dose curve at least 0.9, where 1 is the maximum)
# Procedure, shortened: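 HepG2 cells transiently transfected with multiplexed reporter units driven by GAL4-UAS and exogenous chimeric NR-Gal4 proteins; treated 24 h. Reporter mRNA measured by RT-PCR, 6-FAM labelling and capillary electrophoresis; gain-of-signal fitted versus DMSO baseline.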
# [17] = molecular target: human RAR-related Orphan Receptor beta (RORb), RORB (gene 6096) (UniProt Q92753); test: ATG_RORb_TRANS: Attagene TRANS-FACTORIAL HepG2 Assay for human RAR-related Orphan Receptor beta (RORb) (AID 2283010; active means hit-call score of the fitted dose curve at least 0.9, where 1 is the maximum)
# Procedure, shortened: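 HepG2 cells were transiently transfected with multiplexed GAL4-UAS reporter units expressing chimeric nuclear receptor–GAL4 proteins, then dosed for 24 h. Reporter mRNA was quantified by RT-PCR with fluorescent labelling and capillary electrophoresis; gain of signal was fitted relative to DMSO.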
# [18] = molecular target: human Thyroid Receptor alpha (THRa1), THRA (gene 7067) (UniProt P10827); test: ATG_THRa1_TRANS: Attagene TRANS-FACTORIAL HepG2 Assay for human Thyroid Receptor alpha (THRa1) (AID 2283014; active means hit-call score of the fitted dose curve at least 0.9, where 1 is the maximum)
# Procedure, shortened: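 First, HepG2 cells receive multiple GAL4-UAS reporter units and the chimeric receptor. They are then dosed for 24 h, after which RNA is reverse-transcribed, amplified, labelled, HpaI-cut and sized by capillary electrophoresis; gain relative to DMSO is scored.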
# [19] = BSK_3C_SRB: Viability Assessment in the BioMAP Diversity Plus: 3C Assay (AID 2283023); conditions: primary human endothelial cells (HUVEC);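 further: fitted both ways against DMSO so a hit may be signal rise or drop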
# Procedure, shortened: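 Cells were dosed with chemical, cultured 24 h, fixed with 10% TCA, stained with 0.1% SRB and read at 560 nm. Human umbilical vein endothelium was used; DMSO served as negative control and baseline.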
# Sequence of human RAR-related Orphan Receptor gamma (RORg), RORC (gene 6097) (P51449 whole entry, looked up, the tested form may be a part): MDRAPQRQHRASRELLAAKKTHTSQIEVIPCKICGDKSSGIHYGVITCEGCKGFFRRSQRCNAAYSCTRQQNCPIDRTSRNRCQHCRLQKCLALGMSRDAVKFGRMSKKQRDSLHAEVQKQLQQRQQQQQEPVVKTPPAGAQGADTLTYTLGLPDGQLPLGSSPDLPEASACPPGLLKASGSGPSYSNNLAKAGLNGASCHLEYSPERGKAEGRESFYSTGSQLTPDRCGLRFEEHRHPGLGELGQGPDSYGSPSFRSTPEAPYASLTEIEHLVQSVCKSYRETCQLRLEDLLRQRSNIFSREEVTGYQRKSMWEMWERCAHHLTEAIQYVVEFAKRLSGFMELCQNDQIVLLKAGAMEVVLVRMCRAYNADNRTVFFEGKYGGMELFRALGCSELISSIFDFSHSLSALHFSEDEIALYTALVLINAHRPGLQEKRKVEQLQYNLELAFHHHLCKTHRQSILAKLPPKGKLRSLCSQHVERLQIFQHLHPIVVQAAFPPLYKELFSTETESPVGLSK
# Sequence of human Thyroid Receptor alpha (THRa1), THRA (gene 7067) (P10827 whole entry, looked up, the tested form may be a part): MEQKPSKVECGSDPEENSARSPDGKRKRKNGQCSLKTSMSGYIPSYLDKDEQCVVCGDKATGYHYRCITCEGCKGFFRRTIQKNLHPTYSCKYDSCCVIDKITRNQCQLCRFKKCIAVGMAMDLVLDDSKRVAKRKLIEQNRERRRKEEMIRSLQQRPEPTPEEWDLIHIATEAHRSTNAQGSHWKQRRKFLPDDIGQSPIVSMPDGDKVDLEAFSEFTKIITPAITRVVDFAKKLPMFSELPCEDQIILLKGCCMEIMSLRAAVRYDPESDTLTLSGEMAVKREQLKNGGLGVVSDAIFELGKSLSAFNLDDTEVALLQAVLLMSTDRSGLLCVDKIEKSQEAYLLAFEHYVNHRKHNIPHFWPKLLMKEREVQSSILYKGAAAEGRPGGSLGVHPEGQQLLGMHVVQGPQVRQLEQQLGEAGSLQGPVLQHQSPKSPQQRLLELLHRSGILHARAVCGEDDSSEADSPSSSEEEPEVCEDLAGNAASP
# Sequence of Nuclear receptor subfamily 1 group I member 2 (Homo sapiens) (O75469 whole entry, looked up, the tested form may be a part): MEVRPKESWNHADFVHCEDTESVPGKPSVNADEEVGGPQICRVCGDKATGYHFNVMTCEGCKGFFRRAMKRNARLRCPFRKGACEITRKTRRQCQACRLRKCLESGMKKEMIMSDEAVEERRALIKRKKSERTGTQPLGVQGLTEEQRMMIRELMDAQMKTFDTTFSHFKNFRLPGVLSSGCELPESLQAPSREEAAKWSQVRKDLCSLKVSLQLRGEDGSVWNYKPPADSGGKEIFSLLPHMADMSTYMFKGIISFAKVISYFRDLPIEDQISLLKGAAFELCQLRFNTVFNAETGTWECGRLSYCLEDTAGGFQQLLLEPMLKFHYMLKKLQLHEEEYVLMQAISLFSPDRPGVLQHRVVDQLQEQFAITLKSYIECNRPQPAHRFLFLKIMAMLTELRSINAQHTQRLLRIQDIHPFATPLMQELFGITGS
# Sequence of Peroxisome proliferator-activated receptor gamma (Homo sapiens) (P37231 whole entry, looked up, the tested form may be a part): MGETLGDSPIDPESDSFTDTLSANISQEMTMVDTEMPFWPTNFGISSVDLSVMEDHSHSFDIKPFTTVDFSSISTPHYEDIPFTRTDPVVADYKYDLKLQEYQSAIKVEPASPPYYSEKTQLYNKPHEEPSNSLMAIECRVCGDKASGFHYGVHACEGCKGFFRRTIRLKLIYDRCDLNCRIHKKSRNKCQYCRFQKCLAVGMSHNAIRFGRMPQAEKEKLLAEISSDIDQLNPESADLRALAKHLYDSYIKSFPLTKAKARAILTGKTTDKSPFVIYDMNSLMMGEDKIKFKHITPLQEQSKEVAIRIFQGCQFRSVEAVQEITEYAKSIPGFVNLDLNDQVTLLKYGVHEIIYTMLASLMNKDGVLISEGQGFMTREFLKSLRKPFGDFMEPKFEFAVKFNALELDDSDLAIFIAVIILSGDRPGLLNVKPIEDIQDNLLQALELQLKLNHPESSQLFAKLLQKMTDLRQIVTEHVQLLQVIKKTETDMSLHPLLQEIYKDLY
# Sequence of human Retinoid X Receptor beta (RXRb), RXRB (gene 6257) (P28702 whole entry, looked up, the tested form may be a part): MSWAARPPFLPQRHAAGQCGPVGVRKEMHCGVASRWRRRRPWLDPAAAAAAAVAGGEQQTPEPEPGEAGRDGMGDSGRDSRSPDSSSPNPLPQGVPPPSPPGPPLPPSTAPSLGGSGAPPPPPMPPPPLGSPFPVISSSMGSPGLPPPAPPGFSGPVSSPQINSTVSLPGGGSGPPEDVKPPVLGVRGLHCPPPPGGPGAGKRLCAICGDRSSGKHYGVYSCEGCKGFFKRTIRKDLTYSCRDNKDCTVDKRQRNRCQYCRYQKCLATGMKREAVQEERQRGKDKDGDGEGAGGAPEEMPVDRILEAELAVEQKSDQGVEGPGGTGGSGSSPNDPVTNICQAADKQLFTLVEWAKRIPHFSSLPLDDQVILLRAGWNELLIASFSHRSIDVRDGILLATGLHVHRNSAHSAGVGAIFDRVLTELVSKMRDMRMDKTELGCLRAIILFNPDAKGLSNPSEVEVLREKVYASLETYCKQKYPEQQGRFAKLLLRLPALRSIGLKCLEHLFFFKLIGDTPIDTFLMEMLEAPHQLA
# Sequence of human Peroxisome Proliferator-activated Receptor delta (PPARd), PPARD (gene 5467) (Q03181 whole entry, looked up, the tested form may be a part): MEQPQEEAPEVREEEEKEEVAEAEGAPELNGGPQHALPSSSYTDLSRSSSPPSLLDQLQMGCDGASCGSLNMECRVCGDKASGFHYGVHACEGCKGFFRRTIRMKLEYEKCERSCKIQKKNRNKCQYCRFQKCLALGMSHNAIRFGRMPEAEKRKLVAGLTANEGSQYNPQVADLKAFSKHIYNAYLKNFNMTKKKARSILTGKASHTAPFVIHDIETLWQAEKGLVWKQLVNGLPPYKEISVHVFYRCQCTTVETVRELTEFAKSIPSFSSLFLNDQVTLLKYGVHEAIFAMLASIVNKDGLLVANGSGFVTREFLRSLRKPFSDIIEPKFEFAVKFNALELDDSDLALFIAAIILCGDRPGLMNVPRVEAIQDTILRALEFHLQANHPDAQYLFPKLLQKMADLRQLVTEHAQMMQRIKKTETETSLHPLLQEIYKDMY
# Sequence of human Vitamin D Receptor (VDR), VDR (gene 7421) (P11473 whole entry, looked up, the tested form may be a part): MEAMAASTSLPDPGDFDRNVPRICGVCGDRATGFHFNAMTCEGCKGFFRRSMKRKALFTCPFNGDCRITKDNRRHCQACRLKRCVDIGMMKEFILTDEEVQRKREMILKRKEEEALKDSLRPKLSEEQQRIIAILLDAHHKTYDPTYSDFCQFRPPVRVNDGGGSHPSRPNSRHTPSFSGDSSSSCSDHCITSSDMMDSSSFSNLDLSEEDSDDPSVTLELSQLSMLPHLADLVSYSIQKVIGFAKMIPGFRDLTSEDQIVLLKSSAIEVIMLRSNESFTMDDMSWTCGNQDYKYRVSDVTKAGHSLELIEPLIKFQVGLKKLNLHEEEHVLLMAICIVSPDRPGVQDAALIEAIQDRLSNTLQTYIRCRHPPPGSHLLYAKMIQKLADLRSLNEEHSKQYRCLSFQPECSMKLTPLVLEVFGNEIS
# Sequence of Retinoic acid receptor RXR-alpha (Homo sapiens) (P19793 whole entry, looked up, the tested form may be a part): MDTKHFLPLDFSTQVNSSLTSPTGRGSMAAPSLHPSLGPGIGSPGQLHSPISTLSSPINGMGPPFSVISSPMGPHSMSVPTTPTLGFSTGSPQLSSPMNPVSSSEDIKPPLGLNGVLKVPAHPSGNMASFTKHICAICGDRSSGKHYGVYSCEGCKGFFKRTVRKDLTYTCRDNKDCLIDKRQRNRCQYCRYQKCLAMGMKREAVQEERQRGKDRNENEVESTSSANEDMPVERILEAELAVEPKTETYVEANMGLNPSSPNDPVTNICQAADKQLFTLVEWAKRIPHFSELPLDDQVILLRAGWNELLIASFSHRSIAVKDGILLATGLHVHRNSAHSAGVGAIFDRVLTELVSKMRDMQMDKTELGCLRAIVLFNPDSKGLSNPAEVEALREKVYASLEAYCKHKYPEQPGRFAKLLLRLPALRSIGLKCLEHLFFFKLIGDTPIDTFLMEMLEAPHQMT
# Sequence of E-selectin (Homo sapiens) (P16581 whole entry, looked up): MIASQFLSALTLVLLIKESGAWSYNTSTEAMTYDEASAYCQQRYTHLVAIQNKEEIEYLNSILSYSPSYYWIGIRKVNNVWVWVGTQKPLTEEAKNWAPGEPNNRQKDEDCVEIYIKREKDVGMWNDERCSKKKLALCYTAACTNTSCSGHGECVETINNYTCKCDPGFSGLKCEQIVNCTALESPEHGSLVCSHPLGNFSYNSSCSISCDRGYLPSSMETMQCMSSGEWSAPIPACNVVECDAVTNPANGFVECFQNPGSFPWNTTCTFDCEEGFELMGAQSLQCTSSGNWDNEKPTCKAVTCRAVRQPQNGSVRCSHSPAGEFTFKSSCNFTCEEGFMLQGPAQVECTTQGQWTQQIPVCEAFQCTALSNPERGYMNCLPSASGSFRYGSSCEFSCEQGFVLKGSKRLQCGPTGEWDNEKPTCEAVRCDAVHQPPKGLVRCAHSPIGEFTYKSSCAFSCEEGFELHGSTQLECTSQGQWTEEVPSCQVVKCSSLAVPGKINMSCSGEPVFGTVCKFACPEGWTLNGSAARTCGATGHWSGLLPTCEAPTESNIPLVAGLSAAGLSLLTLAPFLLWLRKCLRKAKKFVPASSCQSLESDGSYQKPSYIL
# Sequence of human RAR-related Orphan Receptor beta (RORb), RORB (gene 6096) (Q92753 whole entry, looked up, the tested form may be a part): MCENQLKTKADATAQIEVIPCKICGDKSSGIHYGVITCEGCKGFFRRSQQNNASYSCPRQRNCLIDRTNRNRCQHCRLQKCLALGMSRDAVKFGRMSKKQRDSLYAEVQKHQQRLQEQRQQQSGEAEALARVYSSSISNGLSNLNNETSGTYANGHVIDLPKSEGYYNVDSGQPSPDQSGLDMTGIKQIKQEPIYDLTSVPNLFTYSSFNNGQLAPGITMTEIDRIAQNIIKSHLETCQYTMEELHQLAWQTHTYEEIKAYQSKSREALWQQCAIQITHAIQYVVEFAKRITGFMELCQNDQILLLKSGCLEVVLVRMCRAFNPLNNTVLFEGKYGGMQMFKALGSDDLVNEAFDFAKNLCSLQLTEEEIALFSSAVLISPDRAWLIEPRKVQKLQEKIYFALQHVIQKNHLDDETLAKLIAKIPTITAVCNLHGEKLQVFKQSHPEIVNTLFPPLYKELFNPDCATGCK
structure (smiles),measurement,setting,value
COc1cccc([C@H](O)C2CCN(CCc3ccc(F)cc3)CC2)c1OC,outcome,[1],inactive
same,outcome,[2],inactive
same,outcome,[3],inactive
same,outcome,[4],inactive
same,outcome,[5],inactive
same,outcome,[6],inactive
same,outcome,[7],inactive
same,outcome,[8],inactive
same,outcome,[9],inactive
same,outcome,[10],inactive
same,outcome,[11],inactive
same,outcome,[12],inactive
CN1C(=O)CC[C@H]1c1cccnc1,outcome,[2],inactive
same,outcome,[13],inactive
same,outcome,[14],inactive
same,outcome,[3],inactive
same,outcome,[15],inactive
same,outcome,[16],inactive
same,outcome,[5],inactive
same,outcome,[6],inactive
same,outcome,[7],inactive
same,outcome,[8],inactive
same,outcome,[9],inactive
same,outcome,[10],inactive
same,outcome,[11],inactive
CN(C[C@@H](CC[N+]12CCC(C3CCCCC3)(CC1)CC2)c1ccc(Cl)c(Cl)c1)C(=O)c1cc(C(F)(F)F)cc(C(F)(F)F)c1,outcome,[1],inactive
same,AC50,[2],39 µM (active)
same,outcome,[3],inactive
same,outcome,[17],inactive
same,outcome,[15],inactive
same,outcome,[16],inactive
same,outcome,[18],inactive
same,AC50,[5],27.5 µM (active)
same,AC50,[6],27.6 µM (active)
same,AC50,[7],21.1 µM (active)
same,AC50,[9],14.6 µM (active)
same,AC50,[10],24.3 µM (active)
same,AC50,[11],33.6 µM (active)
same,outcome,[12],inactive
Cc1cc(F)ccc1-c1cc(N2CC[C@@H](O)[C@H]2CO)ncc1N(C)C(=O)C(C)(C)c1cc(C(F)(F)F)cc(C(F)(F)F)c1,outcome,[1],inactive
same,AC50,[2],12.8 µM (active)
same,outcome,[14],inactive
same,AC50,[3],1.14 µM (active)
same,AC50,[5],10.9 µM (active)
same,AC50,[6],14.6 µM (active)
same,AC50,[7],10 µM (active)
same,AC50,[8],6.91 µM (active)
same,AC50,[9],9.43 µM (active)
same,AC50,[10],9.76 µM (active)
same,AC50,[11],12.9 µM (active)
same,outcome,[12],inactive
same,AC50,[19],9.17 µM (active)
O=C1O[C@H]([C@@H](O)CO)C(O)=C1O,outcome,[1],inactive
same,outcome,[2],inactive
same,outcome,[14],inactive
same,outcome,[15],inactive
same,AC50,[4],26.6 µM (active)
same,outcome,[4],inactive
same,AC50,[16],35.9 µM (active)
same,outcome,[16],inactive
same,outcome,[18],inactive
same,outcome,[5],inactive
same,outcome,[6],inactive
same,outcome,[7],inactive
same,outcome,[9],inactive
same,outcome,[10],inactive
same,outcome,[11],inactive
COCC(C)OCC(C)OCC(C)O (stereo unspecified),outcome,[1],inactive
same,outcome,[2],inactive
same,outcome,[3],inactive
same,outcome,[16],inactive
same,outcome,[18],inactive
same,outcome,[5],inactive
same,outcome,[6],inactive
same,outcome,[7],inactive
same,outcome,[9],inactive
same,outcome,[10],inactive
same,outcome,[11],inactive
CCN(Cc1cccc(S(=O)(=O)O)c1)c1ccc(C(=C2C=CC(=[N+](CC)Cc3cccc(S(=O)(=O)O)c3)C=C2)c2ccccc2S(=O)(=O)[O-])cc1,outcome,[1],inactive
same,outcome,[2],inactive
same,outcome,[14],inactive
same,outcome,[3],inactive
same,outcome,[17],inactive
same,outcome,[18],inactive
same,outcome,[5],inactive
same,outcome,[6],inactive
same,outcome,[7],inactive
same,outcome,[8],inactive
same,outcome,[9],inactive
same,outcome,[10],inactive
same,outcome,[11],inactive
same,outcome,[12],inactive
same,outcome,[19],inactive
Cc1occc1C(=O)Nc1ccc(C(=O)N2CCC(F)(F)/C(=C\C(=O)N3CCC(N4CCCCC4)CC3)c3ccccc32)cc1,outcome,[2],inactive
same,AC50,[14],59.6 µM (active)
same,AC50,[3],25.5 µM (active)
same,AC50,[16],55.2 µM (active)
same,AC50,[18],53.8 µM (active)
same,outcome,[5],inactive
same,outcome,[6],inactive
same,outcome,[7],inactive
same,outcome,[9],inactive
same,outcome,[10],inactive
same,outcome,[11],inactive
same,outcome,[12],inactive
same,AC50,[19],11.5 µM (active)

# From PubChem BioAssay (EPA / NIEHS)
